Here are results for 40 sequences from the supplement of paper PMC6555819.

One experiment relates to RARa:RXR (NR concentration 270 nM, RXRa partner concentration 90 nM). Put plainly: PBM binding z-score (relative to random genomic background probes); higher = stronger binding; sequences stand for … in GC…GCGATTGACAGCGTAGAATGAAGG
The method, boiled down: (§1)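 On custom Agilent 4×180K arrays, double-stranded probes with 34-nt variable regions carried direct-repeat seeds, single-nucleotide variants, half-site ablations or random human genomic background. Ligand-free nuclear receptor dimers were applied for 1 h, and binding was read with antibodies against each partner (one per run). Binding z-scores come from regression-normalized fluorescence, with the random background probes as reference.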
In turn, ATCTCTAGGTAAAGATAGTTCGGTGAATGCAAAT yielded a PBM binding z-score of 0.121.
TCTAGCAGTCCAGAGGGTCACTCAAGAGGTACGG gave a PBM binding z-score of 2.48.
With CCTAGCAGGCCAATCTGGGACACTCAAGGCTTGA, the PBM binding z-score is -0.753.
Turning to TCTGACAGGTGAAGGTAACTCAGGTACGCAGTCG, the PBM binding z-score was 0.82.
For TATACAGGCTCAAAGGCCAGAGTACGAATGTCGA, the PBM binding z-score was -0.258.
GGAACGAGGGCATTCGAGTTAATAGCATGGCGAT came in with a PBM binding z-score of 0.742.
For CCTACTGGGCCAATGGTCATTGATTCCAATGCTC, the PBM binding z-score was -0.388.
Regarding GCTGCTAGGTCAACTGATGGTCGGCTAAAGCTCG, the PBM binding z-score worked out at 2.31.
Same read-out and setting: in the case of ACTCGGAGGACCAAGGTCAGAGCTACGCCAGTGA it was 1.88; in that of GGAACGAAGGCAAAGTTGATAGCATCTGTCGACG, -0.458.
On to GGAACGAGGGCATGCGAGTTGATAGCATGGCGAT, for which the PBM binding z-score is 0.73.
Sequence TCTTGTAGATCACGCAGGTTAAGAAAGCCTGAGT yielded a PBM binding z-score of 0.685.
In turn, TCTTGTAGAACAAGCAGGTTAAGAAAGCCTGAGT gave a PBM binding z-score of 0.607.
Regarding AATACCGGGTCATCGTAGGCCAGAGTACGCACAG, the PBM binding z-score was 4.53.
On to CCTAGCAGGCCAATCTGAGTCACTCAAGGCTTGA, for which the PBM binding z-score is -0.853.
AGTCAAAGTTCATCTAGGTAAGGTAAGATATGCT registered a PBM binding z-score of 3.9.
AGAACAAGGGCAATGAGTTGATAGCACGGGTGGC came in with a PBM binding z-score of 0.000148.
In the case of CAAACTAGGGCACAGAGGTCAAAGTCCGTGCGTA, the PBM binding z-score stood at 6.5.
In the case of ATCGAAAGGTCGACGGGGTGAGTATACACCGTTT, the PBM binding z-score stood at 4.46.
On to TAGCCGAGGTCATGGGCCAGTATACCACGCGAAC, for which the PBM binding z-score stood at 5.62.
TCTAGTTGGTCACGGAGGTAACACACGACGGGTA came in with a PBM binding z-score of 0.834.
With CCTACTGGGCCAGGGTCATTGATCAGTCAAAGCA, the PBM binding z-score was found to be 3.61.
The sequence TCTGCTAGGTCAACGATGGACAGCTAATCTGCTA yielded a PBM binding z-score of 2.01.
TCATATAGGTAAAGGTTAAAGTCGAACGATATGA: the PBM binding z-score is 3.21.
The sequence ACTAGTAGGCCAAGTTTGGGTCACTCAAACAAAG showed a PBM binding z-score of 1.74.
On to TCTTGTAGAACAGCAGGTTAAGAAAGCTGGCCAA, for which the PBM binding z-score was -0.0223.
On to CCTATTAGTTGACCATAAGGGCTACCGAAGCTCG, for which the PBM binding z-score is 0.373.
The sequence GCAGACAGGTGAAACGCGGGTAACTCAGGGTGGC had a PBM binding z-score of 0.318.
Turning to CCTAGTTGGTCAGGAGGTCAAACACCGGATATGA, the PBM binding z-score was determined as 5.06.
As to TCGAGTAGGTTACAAATGGGGCATTCAGCTTTCT, the PBM binding z-score is 0.475.
The sequence GCTGCTAGGTCAGGTAGGTCAGCTAACGGGTACG showed a PBM binding z-score of 1.95.
On to CCTAGTTGGTGAAGGTCACACACGCTATAGGTAC, for which the PBM binding z-score is 3.61.
In the case of CTACCAAGGTGAACAAGGCCGTTGATTACTATTC, the PBM binding z-score is 0.868.
The sequence TATACAGGGTCAAAGGCCAGAGTCCGAATGTCGA came in with a PBM binding z-score of 5.31.
On to CGTCCAAGGTCAAAGGTCAGTGTAGAGATGACGG, for which the PBM binding z-score is 8.91.
Sequence GTACGAAGGTGAATAGGTCGTTGATGAGTAGGCG yielded a PBM binding z-score of 1.75.
Turning to CCTTACGGGTCAAGGTTATAGTACGGGTGGTACG, the PBM binding z-score came out at 4.68.
The sequence ACAATGAGGTTATTAAGATCAGGGAATTGCGGTC had a PBM binding z-score of 1.49.
Same read-out and setting: next, TCGAGTAGGTTACCAATGGGGCACTCAGCTTTCT: 0.158; CCTACTGGGCCATTCAGAGGTCCTTGATCATATG: -0.409.

The subject of a further experiment is RARa homodimer (NR concentration 270 nM). The description is as above. The method, boiled down:
as §1
ATCTCTAGGTAAAGATAGTTCGGTGAATGCAAAT: the PBM binding z-score is 0.697.
As for TCTAGCAGTCCAGAGGGTCACTCAAGAGGTACGG, the PBM binding z-score came to 0.0783.
As for CCTAGCAGGCCAATCTGGGACACTCAAGGCTTGA, the PBM binding z-score is -0.862.
Sequence TCTGACAGGTGAAGGTAACTCAGGTACGCAGTCG showed a PBM binding z-score of 0.0675.
TATACAGGCTCAAAGGCCAGAGTACGAATGTCGA returned a PBM binding z-score of 0.14.
As to GGAACGAGGGCATTCGAGTTAATAGCATGGCGAT, the PBM binding z-score was -0.33.
Take CCTACTGGGCCAATGGTCATTGATTCCAATGCTC: the PBM binding z-score is -0.588.
GCTGCTAGGTCAACTGATGGTCGGCTAAAGCTCG: the PBM binding z-score was -0.561.
As to ACTCGGAGGACCAAGGTCAGAGCTACGCCAGTGA, the PBM binding z-score is -0.14.
Consider GGAACGAAGGCAAAGTTGATAGCATCTGTCGACG, for which the PBM binding z-score is -0.886.
As for GGAACGAGGGCATGCGAGTTGATAGCATGGCGAT, the PBM binding z-score was -0.824.
For TCTTGTAGATCACGCAGGTTAAGAAAGCCTGAGT, the PBM binding z-score was 0.00384.
Take TCTTGTAGAACAAGCAGGTTAAGAAAGCCTGAGT: the PBM binding z-score was -0.498.
AATACCGGGTCATCGTAGGCCAGAGTACGCACAG displayed a PBM binding z-score of 0.886.
Turning to CCTAGCAGGCCAATCTGAGTCACTCAAGGCTTGA, the PBM binding z-score is -0.569.
For the sequence AGTCAAAGTTCATCTAGGTAAGGTAAGATATGCT, the PBM binding z-score was found to be 1.68.
For the sequence AGAACAAGGGCAATGAGTTGATAGCACGGGTGGC, the PBM binding z-score was -0.325.
CAAACTAGGGCACAGAGGTCAAAGTCCGTGCGTA gave a PBM binding z-score of 1.61.
Same read-out and setting: next, ATCGAAAGGTCGACGGGGTGAGTATACACCGTTT: 0.456.
Take TAGCCGAGGTCATGGGCCAGTATACCACGCGAAC: the PBM binding z-score stood at 0.741.
Consider TCTAGTTGGTCACGGAGGTAACACACGACGGGTA, for which the PBM binding z-score turned out to be 0.81.
With CCTACTGGGCCAGGGTCATTGATCAGTCAAAGCA, the PBM binding z-score was -0.641.
Still for that read-out and setting: in the case of TCTGCTAGGTCAACGATGGACAGCTAATCTGCTA it was -0.131; in that of TCATATAGGTAAAGGTTAAAGTCGAACGATATGA, 1.26.
As to ACTAGTAGGCCAAGTTTGGGTCACTCAAACAAAG, the PBM binding z-score is -0.227.
With TCTTGTAGAACAGCAGGTTAAGAAAGCTGGCCAA, the PBM binding z-score is -1.16.
On the same count and under the same terms, next, CCTATTAGTTGACCATAAGGGCTACCGAAGCTCG: 1.97.
As for GCAGACAGGTGAAACGCGGGTAACTCAGGGTGGC, the PBM binding z-score is -0.909.
Same read-out and setting: in the case of CCTAGTTGGTCAGGAGGTCAAACACCGGATATGA it was 2.09.
Sequence TCGAGTAGGTTACAAATGGGGCATTCAGCTTTCT returned a PBM binding z-score of 0.267.
For the sequence GCTGCTAGGTCAGGTAGGTCAGCTAACGGGTACG, the PBM binding z-score is -0.315.
CCTAGTTGGTGAAGGTCACACACGCTATAGGTAC registered a PBM binding z-score of 1.61.
As to CTACCAAGGTGAACAAGGCCGTTGATTACTATTC, the PBM binding z-score is -0.304.
Same read-out and setting: next, TATACAGGGTCAAAGGCCAGAGTCCGAATGTCGA: 0.835.
The same measure, in the same setting: next, CGTCCAAGGTCAAAGGTCAGTGTAGAGATGACGG: 3.88; GTACGAAGGTGAATAGGTCGTTGATGAGTAGGCG: 0.356; CCTTACGGGTCAAGGTTATAGTACGGGTGGTACG: 1.47.
For the sequence ACAATGAGGTTATTAAGATCAGGGAATTGCGGTC, the PBM binding z-score was 1.12.
On the same count and under the same terms, in the case of TCGAGTAGGTTACCAATGGGGCACTCAGCTTTCT it was -0.688; in that of CCTACTGGGCCATTCAGAGGTCCTTGATCATATG, -0.479.
